Binding signal data for one sequence are collected here from publication PMC7862700, “An all-to-all approach to the identification of sequence-specific readers for epigenetic DNA modifications on cytosine”.

Holding throughout (assay): DAPPL (digital affinity profiling via proximity ligation, sequencing); 10 mM Tris-HCl pH 7.5, 50 mM NaCl, 1 mM DTT, 4% glycerol, room temperature, 30 min; GST-TFs on glutathione beads, 16-mer random dsDNA library, 0.1% formaldehyde crosslink after washing; high values mean tight binding
For one test, the target named is T1, FEV (Homo sapiens, UniProt Q99581 1-238).
T1 sequence: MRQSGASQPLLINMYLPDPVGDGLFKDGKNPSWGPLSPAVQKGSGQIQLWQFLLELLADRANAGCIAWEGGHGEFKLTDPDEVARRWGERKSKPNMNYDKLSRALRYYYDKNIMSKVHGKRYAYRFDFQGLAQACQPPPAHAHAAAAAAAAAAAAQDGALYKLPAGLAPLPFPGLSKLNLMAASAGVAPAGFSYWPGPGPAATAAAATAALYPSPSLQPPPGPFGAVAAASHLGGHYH
Particulars: protein: recombinant; tags: N-terminal GST; dsDNA, one strand shown. The procedure, abridged:
(§1)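 In yeast, human transcription factors were expressed with a GST fusion, then pulled down on glutathione beads and given DNA barcodes. Pooled with a tag-only sample, they were exposed to 200 nmole of a 16-mer random double-stranded DNA library (Tris/NaCl/DTT/glycerol buffer, room temperature, 30 min), washed, crosslinked with 0.1% formaldehyde, proximity-ligated using BsaI/T4 ligase for 1 h at 37 °C, PCR-amplified and read on an Illumina NextSeq500. Each hexamer's frequency of reads for a factor, divided by the matching frequency for the tag-only sample, gives the binding signal.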

The next test concerns the target ETV5 (Homo sapiens, UniProt P41161 1-510). Particulars: protein: recombinant; tags: N-terminal GST; dsDNA, one strand shown. Summed up:
as §1

The next test has as its target HSF1 (Homo sapiens, UniProt Q00613 1-529). Particulars: protein: recombinant; tags: N-terminal GST; chain copies: 3; dsDNA, one strand shown. Summed up: as §1
The next test concerns the target T2, SPIC (Homo sapiens, UniProt Q8N5J4 1-248).
T2 sequence: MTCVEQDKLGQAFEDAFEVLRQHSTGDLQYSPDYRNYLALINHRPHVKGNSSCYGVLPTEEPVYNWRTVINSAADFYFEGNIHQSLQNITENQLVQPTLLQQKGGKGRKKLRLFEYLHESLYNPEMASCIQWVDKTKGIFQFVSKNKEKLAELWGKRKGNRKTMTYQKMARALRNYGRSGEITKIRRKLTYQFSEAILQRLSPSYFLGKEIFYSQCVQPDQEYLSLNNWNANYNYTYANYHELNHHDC
Particulars: protein: recombinant; tags: N-terminal GST; dsDNA, one strand shown. The procedure, abridged: as §1

The next test deals with ELF4 (Homo sapiens, UniProt Q99607 1-663). To be noted: protein: recombinant; tags: N-terminal GST; dsDNA, one strand shown. The procedure, abridged: as §1
Sequence of ELF4 (Q99607 whole entry): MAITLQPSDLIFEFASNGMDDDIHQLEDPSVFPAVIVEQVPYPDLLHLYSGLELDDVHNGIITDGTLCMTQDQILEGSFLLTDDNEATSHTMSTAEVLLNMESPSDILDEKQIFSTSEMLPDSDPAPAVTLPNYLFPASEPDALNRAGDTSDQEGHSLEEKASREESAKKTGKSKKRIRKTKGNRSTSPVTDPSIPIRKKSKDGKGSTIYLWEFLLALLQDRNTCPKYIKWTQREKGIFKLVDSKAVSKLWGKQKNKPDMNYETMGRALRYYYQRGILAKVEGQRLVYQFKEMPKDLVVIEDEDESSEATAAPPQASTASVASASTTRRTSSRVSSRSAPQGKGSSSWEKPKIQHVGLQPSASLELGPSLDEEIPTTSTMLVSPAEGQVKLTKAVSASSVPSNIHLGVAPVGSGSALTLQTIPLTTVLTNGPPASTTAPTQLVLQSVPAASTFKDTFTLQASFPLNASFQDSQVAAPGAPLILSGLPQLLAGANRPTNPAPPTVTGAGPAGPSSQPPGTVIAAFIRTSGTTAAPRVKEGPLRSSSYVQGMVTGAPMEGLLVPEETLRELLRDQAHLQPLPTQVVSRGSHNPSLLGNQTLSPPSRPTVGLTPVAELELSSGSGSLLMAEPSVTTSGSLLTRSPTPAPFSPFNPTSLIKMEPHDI
A further test concerns the target T3, ELK4 (Homo sapiens, UniProt P28324-2 1-405).
T3 sequence: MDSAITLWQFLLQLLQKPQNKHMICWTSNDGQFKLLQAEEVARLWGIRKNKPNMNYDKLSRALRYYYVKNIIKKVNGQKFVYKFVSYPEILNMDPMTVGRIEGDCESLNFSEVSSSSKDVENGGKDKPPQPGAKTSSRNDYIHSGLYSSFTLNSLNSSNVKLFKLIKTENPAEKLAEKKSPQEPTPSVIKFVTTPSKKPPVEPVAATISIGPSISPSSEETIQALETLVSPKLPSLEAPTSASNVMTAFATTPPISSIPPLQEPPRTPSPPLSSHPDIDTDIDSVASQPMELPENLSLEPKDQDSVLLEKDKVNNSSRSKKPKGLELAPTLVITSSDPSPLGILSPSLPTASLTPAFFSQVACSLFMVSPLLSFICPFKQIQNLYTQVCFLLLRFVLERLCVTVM
To be noted: protein: recombinant; tags: N-terminal GST; dsDNA, one strand shown. The procedure, abridged:
as §1

In another test the target is T4, ETV2 (Homo sapiens, UniProt O00321 1-342).
T4 sequence: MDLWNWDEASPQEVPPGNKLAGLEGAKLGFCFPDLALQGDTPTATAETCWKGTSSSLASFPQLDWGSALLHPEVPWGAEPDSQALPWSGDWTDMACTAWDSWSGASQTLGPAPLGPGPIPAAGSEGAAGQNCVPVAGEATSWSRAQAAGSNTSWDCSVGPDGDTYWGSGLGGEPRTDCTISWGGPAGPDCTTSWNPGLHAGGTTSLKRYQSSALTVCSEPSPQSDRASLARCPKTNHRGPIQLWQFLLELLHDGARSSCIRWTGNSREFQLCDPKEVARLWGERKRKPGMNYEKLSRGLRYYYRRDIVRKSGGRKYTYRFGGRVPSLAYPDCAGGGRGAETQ
To be noted: protein: recombinant; tags: N-terminal GST; dsDNA, one strand shown. The procedure, abridged:
as §1

The target of another test is T5, ELF3 (Homo sapiens, UniProt P78545 1-371).
T5 sequence: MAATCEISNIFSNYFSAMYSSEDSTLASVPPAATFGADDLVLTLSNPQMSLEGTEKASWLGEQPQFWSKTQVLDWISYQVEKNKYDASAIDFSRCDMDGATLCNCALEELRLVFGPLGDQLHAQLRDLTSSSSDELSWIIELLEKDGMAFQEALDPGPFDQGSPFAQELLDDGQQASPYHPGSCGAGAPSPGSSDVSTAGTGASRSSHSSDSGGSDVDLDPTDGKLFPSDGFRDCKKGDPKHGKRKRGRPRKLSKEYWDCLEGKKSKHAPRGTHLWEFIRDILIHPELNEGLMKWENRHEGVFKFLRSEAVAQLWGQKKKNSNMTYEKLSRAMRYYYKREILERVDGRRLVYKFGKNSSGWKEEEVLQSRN
To be noted: protein: recombinant; tags: N-terminal GST; dsDNA, one strand shown. Summed up: as §1

Another test addresses CRX (Homo sapiens, UniProt O43186 1-299). To be noted: protein: recombinant; tags: N-terminal GST; dsDNA, one strand shown. Summed up: as §1
Another test addresses ETV1 (Homo sapiens, UniProt P50549 1-477). Particulars: protein: recombinant; tags: N-terminal GST; dsDNA, one strand shown. The procedure, abridged: as §1
In another test the target is T6, ERF (Homo sapiens, UniProt P50548 1-548).
T6 sequence: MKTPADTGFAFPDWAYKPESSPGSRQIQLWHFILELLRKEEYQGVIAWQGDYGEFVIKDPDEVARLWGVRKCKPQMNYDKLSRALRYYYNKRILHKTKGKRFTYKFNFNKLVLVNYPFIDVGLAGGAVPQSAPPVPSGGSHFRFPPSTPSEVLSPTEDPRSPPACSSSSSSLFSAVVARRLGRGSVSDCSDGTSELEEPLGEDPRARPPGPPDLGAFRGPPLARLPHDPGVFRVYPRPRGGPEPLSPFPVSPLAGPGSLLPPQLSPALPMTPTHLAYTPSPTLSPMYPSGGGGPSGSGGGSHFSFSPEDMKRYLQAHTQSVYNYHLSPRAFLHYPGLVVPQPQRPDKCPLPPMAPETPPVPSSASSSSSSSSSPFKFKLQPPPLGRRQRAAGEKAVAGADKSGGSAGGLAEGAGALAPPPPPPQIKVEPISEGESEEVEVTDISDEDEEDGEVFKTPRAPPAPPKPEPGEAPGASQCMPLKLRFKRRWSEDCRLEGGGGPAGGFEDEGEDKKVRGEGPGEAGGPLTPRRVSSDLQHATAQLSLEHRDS
Particulars: protein: recombinant; tags: N-terminal GST; dsDNA, one strand shown. Summed up: as §1

The next test concerns the target T7, ETV3L (Homo sapiens, UniProt Q6ZN32 1-361).
T7 sequence: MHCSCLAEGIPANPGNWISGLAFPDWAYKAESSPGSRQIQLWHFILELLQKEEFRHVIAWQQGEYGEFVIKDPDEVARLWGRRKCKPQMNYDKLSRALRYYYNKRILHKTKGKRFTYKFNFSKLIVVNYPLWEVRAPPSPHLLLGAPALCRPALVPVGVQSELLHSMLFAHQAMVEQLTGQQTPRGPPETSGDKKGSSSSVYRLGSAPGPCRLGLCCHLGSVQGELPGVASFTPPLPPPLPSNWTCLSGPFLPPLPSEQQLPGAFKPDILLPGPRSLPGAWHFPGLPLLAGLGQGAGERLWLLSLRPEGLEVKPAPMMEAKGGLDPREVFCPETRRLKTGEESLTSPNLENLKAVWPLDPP
To be noted: protein: recombinant; tags: N-terminal GST; dsDNA, one strand shown. Summed up:
as §1

In a further test the target is T8, ETS2 (Homo sapiens, UniProt P15036 1-469).
T8 sequence: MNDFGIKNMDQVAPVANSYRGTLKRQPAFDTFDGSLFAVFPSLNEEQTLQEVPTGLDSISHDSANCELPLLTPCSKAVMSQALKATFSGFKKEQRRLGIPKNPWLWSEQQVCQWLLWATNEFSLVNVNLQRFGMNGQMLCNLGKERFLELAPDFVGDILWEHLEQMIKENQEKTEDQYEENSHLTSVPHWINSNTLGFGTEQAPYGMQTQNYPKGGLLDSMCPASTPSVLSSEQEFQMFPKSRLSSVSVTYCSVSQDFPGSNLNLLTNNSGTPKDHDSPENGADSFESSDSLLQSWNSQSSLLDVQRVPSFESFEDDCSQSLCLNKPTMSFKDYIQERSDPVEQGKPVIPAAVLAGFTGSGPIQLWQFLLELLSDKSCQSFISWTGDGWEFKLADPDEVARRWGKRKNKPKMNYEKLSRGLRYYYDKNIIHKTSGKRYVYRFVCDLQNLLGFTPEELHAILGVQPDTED
Particulars: protein: recombinant; tags: N-terminal GST; dsDNA, one strand shown. The procedure, abridged: as §1

The target of the next test is T9, SPDEF (Homo sapiens, UniProt O95238 1-335).
T9 sequence: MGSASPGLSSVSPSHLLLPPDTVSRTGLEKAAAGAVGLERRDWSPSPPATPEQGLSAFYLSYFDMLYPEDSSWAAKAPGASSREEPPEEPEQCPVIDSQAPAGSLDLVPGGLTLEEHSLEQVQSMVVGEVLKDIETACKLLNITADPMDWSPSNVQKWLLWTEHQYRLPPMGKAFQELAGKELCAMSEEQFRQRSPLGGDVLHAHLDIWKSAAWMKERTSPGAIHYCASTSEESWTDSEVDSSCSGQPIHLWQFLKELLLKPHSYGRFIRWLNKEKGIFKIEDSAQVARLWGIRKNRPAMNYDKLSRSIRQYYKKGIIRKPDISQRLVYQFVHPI
To be noted: protein: recombinant; tags: N-terminal GST; dsDNA, one strand shown. The procedure, abridged: as §1

In a further test the target is T10, ETV7 (Homo sapiens, UniProt Q9Y603 1-341).
T10 sequence: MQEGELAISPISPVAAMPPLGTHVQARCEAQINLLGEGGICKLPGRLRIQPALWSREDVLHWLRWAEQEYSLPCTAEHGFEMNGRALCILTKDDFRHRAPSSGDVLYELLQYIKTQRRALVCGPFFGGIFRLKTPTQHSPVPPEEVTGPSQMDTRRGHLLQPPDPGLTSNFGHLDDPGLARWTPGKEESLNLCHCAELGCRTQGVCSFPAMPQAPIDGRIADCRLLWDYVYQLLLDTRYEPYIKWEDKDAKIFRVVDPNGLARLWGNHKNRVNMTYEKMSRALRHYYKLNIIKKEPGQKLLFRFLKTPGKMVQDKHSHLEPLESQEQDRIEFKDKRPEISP
Particulars: protein: recombinant; tags: N-terminal GST; dsDNA, one strand shown. The procedure, abridged:
as §1

In another test the target is T11, ELF5 (Homo sapiens, UniProt Q9UKW6-2 1-255).
T11 sequence: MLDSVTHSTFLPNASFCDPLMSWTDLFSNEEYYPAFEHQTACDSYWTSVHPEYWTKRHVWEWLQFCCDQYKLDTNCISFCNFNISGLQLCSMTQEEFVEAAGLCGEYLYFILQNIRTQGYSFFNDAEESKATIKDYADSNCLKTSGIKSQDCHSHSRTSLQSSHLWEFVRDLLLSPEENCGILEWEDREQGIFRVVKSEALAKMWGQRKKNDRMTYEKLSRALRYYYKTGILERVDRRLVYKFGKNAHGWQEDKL
Particulars: protein: recombinant; tags: N-terminal GST; dsDNA, one strand shown. Summed up: as §1

The target of the next test is T12, ETV3 (Homo sapiens, UniProt P41162-2 1-143).
T12 sequence: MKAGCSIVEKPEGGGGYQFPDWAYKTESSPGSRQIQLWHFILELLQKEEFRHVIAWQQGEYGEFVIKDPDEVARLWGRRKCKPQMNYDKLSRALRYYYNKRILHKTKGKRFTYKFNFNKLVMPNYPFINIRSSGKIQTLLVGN
To be noted: protein: recombinant; tags: N-terminal GST; dsDNA, one strand shown. The procedure, abridged:
as §1

A further test concerns the target ETV6 (Homo sapiens, UniProt P41212 1-452). To be noted: protein: recombinant; tags: N-terminal GST; dsDNA, one strand shown. The procedure, abridged: as §1

Sequence of CRX (O43186 whole entry): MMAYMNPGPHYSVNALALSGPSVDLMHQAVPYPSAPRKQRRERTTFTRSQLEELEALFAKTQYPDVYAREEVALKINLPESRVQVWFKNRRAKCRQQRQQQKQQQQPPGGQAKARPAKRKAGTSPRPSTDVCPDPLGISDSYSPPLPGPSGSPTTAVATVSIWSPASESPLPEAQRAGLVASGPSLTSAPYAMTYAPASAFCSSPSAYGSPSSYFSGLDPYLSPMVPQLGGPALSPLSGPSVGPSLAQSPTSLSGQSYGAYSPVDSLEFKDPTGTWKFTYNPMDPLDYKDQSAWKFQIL
Sequence of ETV5 (P41161 whole entry): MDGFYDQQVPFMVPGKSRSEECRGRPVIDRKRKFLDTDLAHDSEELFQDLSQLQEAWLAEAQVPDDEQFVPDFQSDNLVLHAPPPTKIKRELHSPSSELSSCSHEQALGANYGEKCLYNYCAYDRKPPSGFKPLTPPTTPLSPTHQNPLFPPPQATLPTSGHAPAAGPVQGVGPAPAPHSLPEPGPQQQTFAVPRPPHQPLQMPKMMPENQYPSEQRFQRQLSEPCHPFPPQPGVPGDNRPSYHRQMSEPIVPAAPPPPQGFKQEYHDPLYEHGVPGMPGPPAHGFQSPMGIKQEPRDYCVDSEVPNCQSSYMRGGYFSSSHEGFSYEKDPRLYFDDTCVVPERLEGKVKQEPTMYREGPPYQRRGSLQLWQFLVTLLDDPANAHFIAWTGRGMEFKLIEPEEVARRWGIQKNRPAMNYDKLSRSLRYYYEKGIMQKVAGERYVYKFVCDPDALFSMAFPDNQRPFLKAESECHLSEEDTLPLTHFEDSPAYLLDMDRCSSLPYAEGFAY
Sequence of ETV1 (P50549 whole entry): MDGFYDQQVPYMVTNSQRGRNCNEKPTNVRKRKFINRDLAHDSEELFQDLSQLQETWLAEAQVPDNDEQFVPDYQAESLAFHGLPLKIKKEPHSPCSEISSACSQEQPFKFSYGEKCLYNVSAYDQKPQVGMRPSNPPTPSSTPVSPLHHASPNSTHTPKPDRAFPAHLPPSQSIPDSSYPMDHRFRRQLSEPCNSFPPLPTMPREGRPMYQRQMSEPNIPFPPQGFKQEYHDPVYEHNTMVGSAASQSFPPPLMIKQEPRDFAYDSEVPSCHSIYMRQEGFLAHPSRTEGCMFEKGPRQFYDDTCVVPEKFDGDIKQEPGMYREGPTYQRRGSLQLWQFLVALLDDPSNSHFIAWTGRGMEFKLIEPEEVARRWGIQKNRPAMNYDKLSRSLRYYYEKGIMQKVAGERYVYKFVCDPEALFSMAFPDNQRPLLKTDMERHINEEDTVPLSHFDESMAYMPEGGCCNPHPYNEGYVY
Sequence of HSF1 (Q00613 whole entry): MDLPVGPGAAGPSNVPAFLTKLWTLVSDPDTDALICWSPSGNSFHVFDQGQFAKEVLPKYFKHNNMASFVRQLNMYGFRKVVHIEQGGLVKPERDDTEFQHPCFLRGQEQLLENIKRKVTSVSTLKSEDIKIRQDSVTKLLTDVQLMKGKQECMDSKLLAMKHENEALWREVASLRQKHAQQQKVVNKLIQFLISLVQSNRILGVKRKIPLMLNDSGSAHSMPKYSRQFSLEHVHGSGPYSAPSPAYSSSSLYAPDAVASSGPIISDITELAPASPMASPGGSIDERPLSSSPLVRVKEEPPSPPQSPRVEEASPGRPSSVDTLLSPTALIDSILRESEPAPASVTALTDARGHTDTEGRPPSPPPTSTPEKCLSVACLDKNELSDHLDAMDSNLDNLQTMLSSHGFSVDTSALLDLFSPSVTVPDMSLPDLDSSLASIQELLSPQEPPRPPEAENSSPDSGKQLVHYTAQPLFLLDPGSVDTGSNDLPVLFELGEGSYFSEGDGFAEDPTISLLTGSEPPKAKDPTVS
Sequence of ETV6 (P41212 whole entry): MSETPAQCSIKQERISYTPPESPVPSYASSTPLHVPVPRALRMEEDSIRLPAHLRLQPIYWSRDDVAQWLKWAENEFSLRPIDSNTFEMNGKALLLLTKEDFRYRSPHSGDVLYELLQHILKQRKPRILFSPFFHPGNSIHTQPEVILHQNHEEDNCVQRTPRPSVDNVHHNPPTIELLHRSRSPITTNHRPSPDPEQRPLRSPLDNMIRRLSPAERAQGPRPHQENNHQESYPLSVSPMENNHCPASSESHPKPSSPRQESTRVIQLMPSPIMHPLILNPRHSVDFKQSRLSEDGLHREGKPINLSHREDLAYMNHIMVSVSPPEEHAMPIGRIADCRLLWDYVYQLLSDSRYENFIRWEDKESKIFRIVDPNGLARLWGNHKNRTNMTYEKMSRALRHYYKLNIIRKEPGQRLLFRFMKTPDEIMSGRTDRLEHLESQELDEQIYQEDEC

Take CTCAAG: the binding signal is 1.16 fold enrichment (6-mer frequency, TF over GST control) in the test with FEV; 1.14 fold enrichment (6-mer frequency, TF over GST control) in the test with ETV5; 1.19 fold enrichment (6-mer frequency, TF over GST control) in the test with HSF1; 1.1 fold enrichment (6-mer frequency, TF over GST control) with SPIC; 1.19 fold enrichment (6-mer frequency, TF over GST control) with ELF4; 1.09 fold enrichment (6-mer frequency, TF over GST control) in the test with ELK4. Moreover, the binding signal in the test with ETV2 is 1.11 fold enrichment (6-mer frequency, TF over GST control); with ELF3, 1.22 fold enrichment (6-mer frequency, TF over GST control); with CRX it was 1.2 fold enrichment (6-mer frequency, TF over GST control); with ETV1, 1.21 fold enrichment (6-mer frequency, TF over GST control); with ERF, 1.27 fold enrichment (6-mer frequency, TF over GST control); with ETV3L it was 1.1 fold enrichment (6-mer frequency, TF over GST control). The binding signal was 1.22 fold enrichment (6-mer frequency, TF over GST control) in the test with ETS2; 1.14 fold enrichment (6-mer frequency, TF over GST control) with SPDEF; 1.24 fold enrichment (6-mer frequency, TF over GST control) with ETV7; 1.1 fold enrichment (6-mer frequency, TF over GST control) with ELF5; 1.24 fold enrichment (6-mer frequency, TF over GST control) with ETV3; 1.22 fold enrichment (6-mer frequency, TF over GST control) with ETV6.
